# Results reported in PubChem BioAssay (NCATS).
# Results filed as inconclusive are left out. A call without a number means that no potency is given here. Calls of active or inactive are those of the source. Calls come from the whole dose curve; as a rule, active = well fitted curve in the direction sought with a large enough effect; inconclusive = small, poorly fitted or top-dose-only effect, or another doubt; inactive = no such curve, though single readings can be large; an effect the other way counts as inactive or inconclusive.
# Experiments:
# [1] = Quantitative High-Throughput drug screen in 47 multiple myeloma cell lines against the NCATS MIPE library collection: KMS27_JCRB cell viability assay (AID 1918970); note: nearly all actives have a fitted effect of over 30% in size
# How it was run: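 Luminescent ATP read-out (CellTiter-Glo, 5 min at room temperature) after 48 h compound exposure of 500 KMS27_JCRB cells per well; DMSO wells define full viability and media-only wells zero.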
# [2] = Quantitative High-Throughput drug screen in 47 multiple myeloma cell lines against the NCATS MIPE library collection: KMS12PE_JCRB cell viability assay (AID 1918972); note: nearly all actives have a fitted effect of over 30% in size
# How it was run: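 Myeloma cells (500 per well) were exposed to MIPE 4.0 compounds by pin transfer and incubated 48 hours at 37C, 5% CO2. Viability was read as ATP by CellTiter-Glo luminescence, normalised to DMSO (100%) and media-only (0%) wells.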
# [3] = Quantitative High-Throughput drug screen in 47 multiple myeloma cell lines against the NCATS MIPE library collection: KMS20_JCRB cell viability assay (AID 1918973); note: nearly all actives have a fitted effect of over 45% in size
# How it was run: (§1)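 Steps: seed 500 cells per well; pin-transfer MIPE 4.0 library; incubate 48 h at 37C, 5% CO2, humidified; add CellTiter-Glo, 5 min room temperature; read luminescence.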
# [4] = Quantitative High-Throughput drug screen in 47 multiple myeloma cell lines against the NCATS MIPE library collection: MOLP8_DSMZ cell viability assay (AID 1918977); note: nearly all actives have a fitted effect of over 45% in size
# How it was run: (§2)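 Myeloma cells (500/well) treated with MIPE 4.0 compounds for 48 h at 37 °C, 5% CO2. Viability read as ATP via CellTiter-Glo luminescence after 5 min at RT; DMSO-only wells = 100%, media-only = 0% viability.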
# [5] = Quantitative High-Throughput drug screen in 47 multiple myeloma cell lines against the NCATS MIPE library collection: NCIH929_DSMZ cell viability assay (AID 1918978); note: nearly all actives have a fitted effect of over 35% in size
# How it was run: as §2
# [6] = Quantitative High-Throughput drug screen in 47 multiple myeloma cell lines against the NCATS MIPE library collection: KMS26_JCRB cell viability assay (AID 1918975); note: nearly all actives have a fitted effect of over 45% in size
# How it was run: (§3)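 We plated 500 myeloma cells per well, pinned in MIPE 4.0 compounds, and incubated for 48 hours at 37C. ATP was then quantified with CellTiter-Glo, with DMSO and media-only wells defining 100% and 0%.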
# [7] = Quantitative High-Throughput drug screen in 47 multiple myeloma cell lines against the NCATS MIPE library collection: KMS12BM_JCRB cell viability assay (AID 1918971); note: nearly all actives have a fitted effect of over 35% in size
# How it was run: as §3
# [8] = Quantitative High-Throughput drug screen in 47 multiple myeloma cell lines against the NCATS MIPE library collection: KMS21BM_JCRB cell viability assay (AID 1918974); details: ATP luminescence, 48 h; viability: at 45.8 µM (top of the series) unless noted
# How it was run: as §1
# [9] = Quantitative High-Throughput drug screen in 47 multiple myeloma cell lines against the NCATS MIPE library collection: MMM1_PLB cell viability assay (AID 1918976); note: nearly all actives have a fitted effect of over 35% in size
# How it was run: as §2
# [10] = Quantitative High-Throughput drug screen in 47 multiple myeloma cell lines against the NCATS MIPE library collection: Karpas25_ECACC cell viability assay (AID 1918968; note: nearly all actives have a fitted effect of over 35% in size)
# How it was run: as §1
# Potency is the fitted concentration of half-maximal effect.
compound,measurement,setting,value
NC(=O)c1ccc(-c2nc(-c3ccc4c(c3)OCO4)c(-c3ccccn3)[nH]2)cc1,Potency,[1],inactive
same,Potency,[2],inactive
same,Potency,[3],inactive
same,Potency,[4],inactive
same,Potency,[5],inactive
CC(C)(C)OC(=O)CN(Cc1ccc(Cl)cc1)Cc1ccc([N+](=O)[O-])s1,Potency,[1],inactive
same,Potency,[2],inactive
same,Potency,[3],inactive
same,Potency,[5],inactive
C[C@]12CC[C@H](O)CC1=CC[C@@H]1[C@H]2CC[C@]2(C)C(c3cccnc3)=CC[C@H]12,Potency,[1],inactive
same,Potency,[2],inactive
same,Potency,[3],inactive
same,Potency,[6],inactive
CCN(c1ccccc1)c1cc(NC)[n+](C)c(C)n1,Potency,[1],6.62 µM (active)
same,Potency,[7],14.8 µM (active)
same,Potency,[3],inactive
same,Potency,[8],0.372 µM (active)
same,Potency,[4],2.09 µM (active)
same,Potency,[5],inactive
CC[C@@H](C)[C@H](NC(=O)[C@H](CC1CCCCC1)NC(=O)c1ccno1)C(=O)N1CCC2(CCc3ccccc32)CC1,Potency,[1],inactive
same,Potency,[2],inactive
same,Potency,[9],11.8 µM (active)
CNC(=O)c1ccc(N2C(=S)N(c3ccc(C#N)c(C(F)(F)F)c3)C(=O)C2(C)C)cc1F,Potency,[10],18.7 µM (active)
same,Potency,[6],inactive
same,Potency,[4],inactive
same,Potency,[5],inactive
NC(=O)c1ccc(I)c([N+](=O)[O-])c1,Potency,[10],23.5 µM (active)
same,Potency,[5],8.33 µM (active)
OC(CN1CCC(Cc2ccc(F)cc2)CC1)c1ccc(Cl)cc1 (stereo unspecified),Potency,[1],inactive
same,Potency,[7],inactive
same,Potency,[2],inactive
same,Potency,[8],inactive
same,Potency,[6],inactive
same,Potency,[4],inactive
same,Potency,[5],inactive
CC[C@H](Nc1ncnc2nc[nH]c12)c1nc2cccc(F)c2c(=O)n1-c1ccccc1,Potency,[10],11.8 µM (active)
same,Potency,[8],inactive
same,Potency,[6],13.2 µM (active)
same,Potency,[9],18.7 µM (active)
same,Potency,[4],23.5 µM (active)
same,Potency,[5],8.33 µM (active)
C#Cc1cccc(Nc2ncnc3cc(OCCOC)c(OCCOC)cc23)c1,Potency,[1],5.26 µM (active)
same,Potency,[7],20.9 µM (active)
same,Potency,[2],2.09 µM (active)
same,Potency,[5],7.43 µM (active)
COCC(=O)NCC=Cc1ccc2ncnc(Nc3ccc(Oc4ccc(C)nc4)c(C)c3)c2c1,Potency,[10],6.62 µM (active)
same,Potency,[2],16.6 µM (active)
same,Potency,[5],20.9 µM (active)
CCCn1c(=O)c2[nH]c(C34CC5CC3C[C@@H](C5)C4)nc2n(CCC)c1=O,Potency,[10],inactive
same,Potency,[9],18.7 µM (active)
same,Potency,[5],inactive
CCOc1ccn(-c2ccc(F)cc2)c(=O)c1C(=O)Nc1ccc(Oc2ccnc(N)c2Cl)c(F)c1,Potency,[10],2.35 µM (active)
same,Potency,[6],inactive
CCc1cc(Nc2nccc(-c3c(-c4ccc(OC)c(C(=O)Nc5c(F)cccc5F)c4)nc4ccccn34)n2)c(OC)cc1N1CCC(N2CCN(S(C)(=O)=O)CC2)CC1,Potency,[10],7.43 µM (active)
same,Potency,[5],7.43 µM (active)
Cc1oncc1C(=O)Nc1ccc(C(F)(F)F)cc1,Potency,[1],inactive
same,Potency,[2],inactive
same,Potency,[6],inactive
same,Potency,[5],18.7 µM (active)
CS(=O)(=O)c1ccc(C(=O)Nc2ccc(Cl)c(-c3ccccn3)c2)c(Cl)c1,Potency,[10],9.35 µM (active)
same,Potency,[6],inactive
same,Potency,[4],inactive
same,Potency,[5],2.96 µM (active)
CCCC(CCC)C(=O)O,Potency,[1],inactive
same,Potency,[7],inactive
same,Potency,[2],inactive
same,Potency,[6],inactive
same,Potency,[4],inactive
same,Potency,[5],inactive
Cc1ccc(-n2nc(C(C)(C)C)cc2NC(=O)Nc2ccc(OCCN3CCOCC3)c3ccccc23)cc1,Potency,[10],1.05 µM (active)
same,Potency,[6],26.4 µM (active)
same,Potency,[5],0.59 µM (active)
NC[C@H](O)c1ccc(O)c(O)c1,Potency,[1],inactive
same,Potency,[7],20.9 µM (active)
same,Potency,[2],inactive
same,Potency,[9],23.5 µM (active)
same,Potency,[5],inactive
CCC(C)N(C)C(=O)c1cc2ccccc2c(-c2ccccc2Cl)n1 (stereo unspecified),Potency,[1],16.6 µM (active)
same,Potency,[3],inactive
same,Potency,[4],inactive
same,Potency,[5],inactive
NC(=O)c1ccc(-c2nc(-c3ccc4c(c3)OCCO4)c(-c3ccccn3)[nH]2)cc1,Potency,[7],inactive
same,Potency,[4],inactive
same,Potency,[5],inactive
Cc1cc(SCc2sc(-c3ccc(C(F)(F)F)cc3)nc2C)ccc1OCC(=O)O,Potency,[1],inactive
same,Potency,[9],5.26 µM (active)
same,Potency,[5],inactive
NC(N)=NC(=O)c1nc(Cl)c(N)nc1N,Potency,[1],14.8 µM (active)
same,Potency,[4],inactive
same,Potency,[5],9.35 µM (active)
O=C(NOC[C@H](O)CO)c1ccc(F)c(F)c1Nc1ccc(I)cc1F,Potency,[1],0.0105 µM (active)
same,Potency,[3],0.0662 µM (active)
same,Potency,[8],0.0296 µM (active)
same,Potency,[6],inactive
same,Potency,[5],0.059 µM (active)
CCN(CC)CCCC(C)Nc1ccnc2cc(Cl)ccc12 (stereo unspecified),Potency,[2],1.66 µM (active)
same,Potency,[6],inactive
same,Potency,[4],inactive
same,Potency,[5],inactive
O=c1n(CCCN2CCN(c3cccc(Cl)c3)CC2)nc2ccccn12,Potency,[1],inactive
same,Potency,[3],inactive
same,Potency,[6],inactive
same,Potency,[5],inactive
COc1ccc(C2=N[C@H](c3ccc(Cl)cc3)[C@H](c3ccc(Cl)cc3)N2C(=O)N2CCNC(=O)C2)c(OC(C)C)c1,Potency,[6],16.6 µM (active)
same,Potency,[4],8.33 µM (active)
same,Potency,[5],5.26 µM (active)
